Reference: PubChem BioAssay AID485273 (Sanford-Burnham Center for Chemical Genomics, 2010)
“And” between values parts separate entries of the source, which are not always exact repeats. Equal values may be shown once. About 1,500 (0.45%) of roughly 330,000 compounds were called active. Cut-off read from the data, not from the text of the source: active = inhibition above about 45% (passing the limit was not always enough); inconclusive = no clear call, values can overlap the other calls. This excerpt belongs to a sample that is enriched for actives.

These molecules were tested against Ubiquitin-conjugating enzyme E2 N (Homo sapiens) (UniProt P61088) (assay: UBC13 polyubiquitin chain formation inhibitors, primary screen, biochemical, TR-FRET, uHTS (AID 485273)). Details: at 20 µM, stronger effect = higher value.
Ubiquitin-conjugating enzyme E2 N (Homo sapiens), sequence (P61088 whole entry, looked up): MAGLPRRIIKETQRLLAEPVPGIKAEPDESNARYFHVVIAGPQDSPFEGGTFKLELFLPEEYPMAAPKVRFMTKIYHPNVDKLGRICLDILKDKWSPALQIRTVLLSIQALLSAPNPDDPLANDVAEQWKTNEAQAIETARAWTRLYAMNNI

Row | SMILES | inhibition
1 | Cc1ccc2c(c1)N(CC(=O)N1CCC(O)CC1)C(=O)CO2 | -0.3% (inactive)
2 | COc1ccnc2c1c(=O)n(Cc1cccc(F)c1)c(=O)n2C | 48.2% (active)
3 | COCCCNC(=O)CC1C[C@H](C(=O)N2CCCCC2)[C@@]2(CCc3ccccc3)c3[nH]c4ccccc4c3CCN2C1=O (stereo partly drawn) | 14% (inactive)
4 | OCCCNc1nccc(-c2cc(Nc3cccc(Cl)c3)ncn2)n1 | 35.7% (inactive)
5 | Cn1c(SCC(=O)c2ccccc2)ncc(C(=O)Nc2ccc(F)cc2)c1=O | 36.4% (inactive)
6 | O=C(NNC(=O)c1cc(-c2ccccc2Cl)nc2ccccc12)c1csc(N2CCOCC2)n1 | 1.5% (inactive)
7 | OC(CNCCc1ccc(Cl)cc1Cl)COc1ccccc1 (stereo not drawn) | 23% (inactive)
8 | COc1ccc(C(=O)N(C)CC(O)c2ccccc2)cc1OC1CCN(C(C)=O)CC1 (stereo not drawn) | -0.4% (inactive)
9 | Cc1ccc(C(C(=O)NCC2CCCO2)N(C(=O)c2snc(C(N)=O)c2N)c2ccc(C(C)C)cc2)o1 (stereo not drawn) | 45.7% (active)
10 | FC(F)(F)c1cccc(Nc2ncnc3ccccc23)c1 | 11.1% (inactive)
11 | CC(c1ccco1)N(C(=O)COc1ccccc1[N+](=O)[O-])c1ccccn1 (stereo not drawn) | -13.5% (inactive)
12 | Cc1sc2ncnc(N3CCC(C(=O)Nc4ccc(F)cc4Cl)CC3)c2c1C | 17.7% (inactive)
13 | O=C(Cn1c[n+](CC(=O)c2ccc([N+](=O)[O-])cc2)cn1)c1ccc([N+](=O)[O-])cc1 | -18.4% (inactive) and -8% (inactive)
14 | CC(C)(CCl)C(=O)Nc1ccc(Sc2ccc(F)cc2)cc1 | 7.4% (inactive)
15 | CCCCNc1nc2c(c(=O)n(C)c(=O)n2C)n1Cc1cccc(OC)c1 | 21.5% (inactive)
16 | CCCCn1c(N)c(N(CC)C(=O)c2ccccc2C(F)(F)F)c(=O)[nH]c1=O | -4.3% (inactive)
17 | O/N=C(\C[n+]1ccccc1)c1ccc(Br)cc1 | -4.7% (inactive)
18 | O=C(CSc1ccc2nnc(-c3ccccc3)n2n1)N1CCCc2ccccc21 | 8.9% (inactive)
19 | CCOC(=O)c1cccc(NS(=O)(=O)c2c(C(=O)N3CCCCCC3)c(C)n(C)c2C)c1 | 46.1% (active)
20 | COc1ccc(-c2sc3ccccc3c2-c2ccc(OCCN3CCOCC3)cc2)cc1 | 54.3% (active)
21 | CC1(C)Cc2ccccc2-c2[nH]c(=S)[nH]c(=O)c21 | 62.2% (active)
22 | Cc1ccc(NC(=O)c2sc3nc(N)c(C#N)cc3c2N)cc1 | 1% (inactive)
23 | CC(=O)c1ccc(S(=O)(=O)Nc2ccc(C(=O)NCC(c3ccccc3)N(C)C)cc2)cc1 (stereo not drawn) | 1.5% (inactive)
24 | CCC(C(=O)NC1CCCCC1)N(C(=O)c1snc(C(N)=O)c1N)c1ccc(OC)cc1OC (stereo not drawn) | 14.4% (inactive)
25 | O=C(/C=C/c1cccc([N+](=O)[O-])c1)OCC(=O)N1CCOCC1 | -13.5% (inactive)
26 | COc1ccc(N(C(=O)c2snc(C(N)=O)c2N)C(C(=O)NC2CCCC2)c2ccc(C)o2)c(OC)c1 (stereo not drawn) | 12.9% (inactive)

Row | SMILES | inhibition
27 | FC(F)(F)c1ccnc(Oc2ccc(C3=NCCS3)cc2)c1 | 7.6% (inactive)
28 | CN(C)c1nc(-c2cccnc2)nc(-c2ccc(Cl)cc2)c1C#N | -0.5% (inactive)
29 | COC(=O)CNC(=O)c1cc(-c2ccncc2)nc2ccccc12 | -0.6% (inactive)
30 | COCCNC(=O)C(c1ccc(C)o1)N(Cc1cccs1)C(=O)c1snc(C(N)=O)c1N (stereo not drawn) | 4.7% (inactive)
31 | CN(CCc1ccccn1)C(=O)c1ccc(OC2CCN(Cc3ccccn3)CC2)cc1 | 1.2% (inactive)
32 | Cc1cccc(N(C(=O)c2sc(C)nc2C)C(C(=O)NCC2CCCO2)c2ccccc2)c1 (stereo not drawn) | 2.5% (inactive)
33 | O=C(N/N=C/c1ccccc1O)/C(=C/c1ccccc1)CCO | 4.1% (inactive)
34 | NC[C@H](Cc1ccccc1)NCCc1cc(C(F)(F)F)cc(C(F)(F)F)c1 | 65.5% (active)
35 | CCOc1ccc(-n2c(N)c(C(=O)NCC3CCCO3)sc2=S)cc1 (stereo not drawn) | 3.2% (inactive)
36 | COc1ccc(CNC(=O)C2CCN(S(=O)(=O)c3ccc(SC)cc3)CC2)cc1 | 6.2% (inactive)
37 | COC(=O)c1ccccc1NC(=O)C1CCN(C(=O)N2CCOc3ccccc32)CC1 | 6.2% (inactive)
38 | COc1ccc(CNS(=O)(=O)c2ccc(NC(=O)N3CCCCC3)cc2)cc1 | -9.2% (inactive)
39 | COc1ccc(C)cc1S(=O)(=O)N(CC(=O)Nc1cccc([N+](=O)[O-])c1)c1ccc(C)cc1 | -5.5% (inactive)
40 | O=C(CCCOc1ccccc1)NCc1ccco1 | 6.4% (inactive)
41 | Cc1ccccc1C(CC(=O)c1cccs1)C(C#N)C#N (stereo not drawn) | 4.5% (inactive)
42 | CCCOc1ccc(Cl)cc1Nc1nc(NCCO)nc(N2CCCC2)n1 | 60.4% (active)
43 | O=C(OCC1O[C@@H](OC(=O)c2cc(O)c(O)c(O)c2)[C@@H](OC(=O)c2cc(O)c(O)c(O)c2)[C@@H](OC(=O)c2cc(O)c(O)c(O)c2)[C@@H]1OC(=O)c1cc(O)c(O)c(O)c1)c1cc(O)c(O)c(O)c1 (stereo partly drawn) | 138% (active)
44 | Cc1cccc(NC(=O)c2cccc(S(=O)(=O)N3CCCC3)c2)n1 | 2.6% (inactive)
45 | CN(C)CCCN(C(=O)c1ccc(S(=O)(=O)N2CCCCCC2)cc1)c1nc2cc3c(cc2s1)OCCO3 | 85.8% (active)
46 | c1ccc(C[C@H]2CNCCN2CCC23CC4CC(CC(C4)C2)C3)cc1 | 55.8% (active)
47 | CC(=O)Nc1ccc(NC(=O)c2sc3nc4c(c(-c5ccc(C)cc5)c3c2N)CCC4)cc1 | 54% (active)
48 | CCN(CC(=O)NCc1cccs1)C(=O)c1ccc(OC)c(S(=O)(=O)N2CCOCC2)c1 | -0.3% (inactive)
49 | Cn1cc(Cl)c(C(=O)NNC(=S)Nc2cccc(Cl)c2)n1 | -10.5% (inactive)
50 | O=C(CN1CCN(c2ccc(O)cc2)CC1)NC1CCCc2ccccc21 (stereo not drawn) | 7.1% (inactive)
51 | CC(=O)N1CCC(N(C(=O)Nc2ccc(Cl)cc2)C(C)C)CC1 | -2.5% (inactive)
52 | Cc1ccc(N(C(=O)c2snc(C(N)=O)c2N)C(C(=O)NCC2CCCO2)c2c[nH]c3ccccc23)cc1 (stereo not drawn) | 75% (active)

Row | SMILES | inhibition
53 | Nc1nc(SCC(=O)NN(c2ccccc2)c2ccccc2)n[nH]1 | -4.6% (inactive)
54 | CCOc1ccc(Nc2nc(Cc3nnc(SCC(=O)c4ccc(C)cc4)o3)cs2)cc1 | 1.3% (inactive)
55 | Cc1cccc(Cn2cnc3c(N)c(C)c(C)cc32)c1 | 3.8% (inactive)
56 | Cc1nc(N2CCN(c3ccccn3)CC2)c2c(C)c(C(=O)Nc3ccc(F)cc3)sc2n1 | 47.4% (active)
57 | CCC1=Nc2cc(C(=O)NCCN3CCCC3)ccc2Sc2ccc(C)cc21 | 17.6% (inactive)
58 | COc1ccccc1C(=O)N1C(CC(=O)Nc2ccccc2C)C(=O)NC2CCCCC21 (stereo not drawn) | -2.3% (inactive)
59 | O=C(CNC(=O)Cc1ccccc1)NCC(=O)OCC(=O)c1ccccc1Cl | 12% (inactive)
60 | O=S(=O)(Cc1cc(Sc2ccccc2)nc(-c2ccccc2)n1)c1ccccc1 | -3.4% (inactive)
61 | COc1cccc(N(C(=O)c2snc(C(N)=O)c2N)C(C(=O)NCC2CCCO2)c2c[nH]c3ccccc23)c1 (stereo not drawn) | 59.9% (active)
62 | CN(C)CCNC(=O)/C(=C/c1cccc([N+](=O)[O-])c1)NC(=O)c1ccccc1 | 11.7% (inactive)
63 | C#CCOCCOCCOCCNc1nc(N2CCN(C(=O)[C@H](CCC(=O)O)n3cc(C(N)CO)nn3)CC2)nc(N2CCN(C(=O)[C@H](CCCCN)n3cc(C(N)[C@H](C)CC)nn3)CC2)n1 (stereo partly drawn) | 5.8% (inactive)
64 | N/C(=N\OC(=O)CCc1ccccc1)c1ccc(Cl)cc1 | 3.8% (inactive)
65 | CC(OC(=O)CN1C(=O)C2CCCCC2C1=O)C(=O)Nc1ncc(Cl)cc1Cl (stereo not drawn) | -6.5% (inactive)
66 | O=C(CCn1c(=O)oc2ccccc21)Nc1ccon1 | -0.5% (inactive)
67 | Cc1ccc(-c2noc(CCC(=O)Nc3ccccc3N3CCN(C)CC3)n2)cc1 | 71.9% (active)
68 | Cc1c(C(=O)N2CCN(c3ccc(F)cc3)CC2)oc2c1C(=O)CCC2 | 3.2% (inactive)
69 | CCN(CC(=O)Nc1ccc(OC)cc1)C(=O)c1ccc(Cl)c(S(=O)(=O)N2CCCC2)c1 | 8.9% (inactive)
70 | O=c1c2c(nc3n1CCCCC3)sc1c(O)cccc12 | 80% (active)
71 | CC(C)(c1ccccc1)c1ccc(OCCN)cc1 | 16.7% (inactive)
72 | COc1c(O)cc2oc(-c3ccc(O)c(O)c3)cc(=O)c2c1O | -3.7% (inactive)
73 | CN(C)CCN(C(=O)CN1C(=O)c2ccccc2C1=O)c1nc2cc3c(cc2s1)OCCO3 | 6.7% (inactive)
74 | CCCCN1C(N)=NC[C@@H]1Cc1ccccc1 | -6.3% (inactive)
75 | NC(N)=N/N=C/c1ccc(OCc2ccc(Cl)cc2Cl)cc1 | 108% (active)
76 | CN1CCN(CCCNC(=O)c2ccc(/C=C3\Oc4ccccc4N(Cc4ccc(Cl)cc4)C3=O)cc2)CC1 | 80.8% (active)
77 | COCCCNC(=O)Cn1cc(C(=O)C2CC2)c2ccccc21 | 11.8% (inactive)
78 | N[C@@H](Cc1ccccc1)C(=O)N1CCC(C(=O)NCC(=O)Nc2ccc(F)cc2)CC1 | -7.5% (inactive)
